Screening data: PubChem BioAssay, The Scripps Research Institute Molecular Screening Center
Shown are actives, neighbours in structure and some others; about 2.4% of the full set was active somewhere.
ASK1 inh: inhibitors of human ASK1 kinase | AlphaScreen MKK6 phosphorylation by ASK1, luminescence | inhibition, % at 7.44 µM | hit rate 0.99% among 22,000; in the data active = inhibition above about 35%;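 note: 0% = median of compound wells and 100% = no enzyme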
ULK1 inh: inhibitors of human ULK1 kinase; AlphaScreen Atg13 phosphorylation by ULK1, luminescence; inhibition, % at 5.96 µM; hit rate 1.9% among 30,000; in the data active = inhibition above about 43%;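 note: 0% = median of compound wells and 100% = no enzyme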
Target sequence (O75385 whole entry, looked up): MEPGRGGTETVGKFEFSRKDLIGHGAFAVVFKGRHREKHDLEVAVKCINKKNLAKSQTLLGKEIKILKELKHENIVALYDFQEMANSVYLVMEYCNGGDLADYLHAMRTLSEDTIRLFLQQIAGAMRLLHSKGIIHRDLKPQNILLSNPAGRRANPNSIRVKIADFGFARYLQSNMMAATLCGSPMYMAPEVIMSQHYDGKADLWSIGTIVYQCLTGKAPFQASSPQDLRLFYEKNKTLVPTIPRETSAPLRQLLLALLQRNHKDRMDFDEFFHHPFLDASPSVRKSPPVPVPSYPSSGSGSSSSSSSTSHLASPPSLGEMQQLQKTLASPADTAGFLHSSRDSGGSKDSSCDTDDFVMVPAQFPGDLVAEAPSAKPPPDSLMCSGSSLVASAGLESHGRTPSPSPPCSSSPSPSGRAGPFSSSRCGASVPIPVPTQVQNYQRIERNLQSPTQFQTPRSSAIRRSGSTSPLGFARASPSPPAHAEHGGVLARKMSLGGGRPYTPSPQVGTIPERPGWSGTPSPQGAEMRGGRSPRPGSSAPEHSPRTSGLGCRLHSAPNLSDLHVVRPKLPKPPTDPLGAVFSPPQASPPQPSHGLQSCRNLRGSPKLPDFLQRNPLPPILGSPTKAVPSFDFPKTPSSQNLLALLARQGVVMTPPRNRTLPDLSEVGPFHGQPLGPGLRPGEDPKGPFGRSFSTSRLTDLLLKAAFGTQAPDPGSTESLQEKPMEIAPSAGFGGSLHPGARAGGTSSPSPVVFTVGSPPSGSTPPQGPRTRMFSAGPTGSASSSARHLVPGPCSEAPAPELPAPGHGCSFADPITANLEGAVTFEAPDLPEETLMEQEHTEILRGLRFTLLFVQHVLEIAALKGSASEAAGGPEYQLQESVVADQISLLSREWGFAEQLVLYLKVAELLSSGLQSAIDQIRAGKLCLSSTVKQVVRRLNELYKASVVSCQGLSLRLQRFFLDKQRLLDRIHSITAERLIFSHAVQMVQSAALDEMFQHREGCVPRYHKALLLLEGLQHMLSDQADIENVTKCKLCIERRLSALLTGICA
The depositor's hits bear a star.

What do the screens show for `CCN(CC)C(=O)N[C@H]1C=C2c3cccc4[nH]cc(c34)C[C@H]2N(C)C1`?
ULK1 inh: 61.9*

How did CN(C)[C@@H]1C(=O)C(C(N)=O)=C(O)[C@@]2(O)C(=O)C3=C(O)c4c(O)cccc4[C@@](C)(O)[C@H]3C[C@@H]12 do in these assays?
ULK1 inh: 24.4

How did CC(C)CCC(=O)OC1CCC2C3CCC4=CC(=O)CCC4(C)C3CCC12C (stereo unspecified) do in these assays?
ULK1 inh: -3.3

How did COc1ccc(Cc2nccc3cc(OC)c(OC)cc23)cc1OC do in these assays?
ULK1 inh: 68.6*

What do the screens show for `Cc1cc(C)[n+](-c2nccs2)c(C)c1`?
ULK1 inh: -7.0

What do the screens show for `Cc1c(N)nc(C(CC(N)=O)NCC(N)C(N)=O)nc1C(=O)NC(C(=O)NC(C)C(O)C(C)C(=O)NC(C(=O)NCCc1nc(-c2nc(C(=O)NCCC[S+](C)C)cs2)cs1)C(C)O)C(O[C@@H]1O[C@@H](CO)[C@@H](O)[C@H](O)[C@@H]1O[C@H]1O[C@H](CO)[C@@H](O)[C@H](OC(N)=O)[C@@H]1O)c1cnc[nH]1` (stereo partly specified)?
ULK1 inh: 2.7

How did O=C1NC(=S)NC(=O)C1=Cc1ccc(I)o1 do in these assays?
ULK1 inh: 24.2

How did COc1ccc(CCN2CCC(=O)CC2)cc1OC do in these assays?
ULK1 inh: -4.2
